Assay results published in PubChem BioAssay AID1508600 (Functional Genomics Laboratory (NCATS/FGL), 2020).
Among all 53,000 sequences or so, about 3,700 (7%) were called active.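 Rule for the calls: active = gene knockdowns whose robust z-score for IL-1 alpha signal is at least 2 or at most -2, so actives lie on both sides; inactive = the rest.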 Many of the other results were omitted from the sample, so actives are more common in it than they were.

Assay: Components of the Cytosolic LPS Sensing Pathway: Gene Identification via Genome-wide siRNA Screen;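 note: robust z of the log signal after scaling to non-targeting control siRNA wells of the plate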
Settings: RAW264.7 macrophages, IL-1a HTRF, actives lie on both sides, screened at 100 nM (by protocol), cells primed 5 h with Pam3CSK4 first
Summary of the method: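 Supernatant IL-1a by HTRF from RAW264.7 cells primed with Pam3CSK4 (5 hours) and transfected with LipidA (24 hour) after 48h siRNA knockdown at 100 nM; cell viability checked with CellTiter-Glo.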

Question: With GGAAAUGAAGACAUACCUGTT against Olfr175 as the sequence, how does the z-score read?
Answer: 0.741 (inactive)

Question: Which z-score does the source give for GGACGUGUAGCUUGGAAUATT against Rnf26 here?
Answer: 5.33 (active)

Question: With GGAAAUAUAUCUGAAAGGGTT against Sphkap as the sequence, how does the z-score read?
Answer: 0.514 (inactive)

Question: For GGAAGUUUUGGCUUAGGCATT against Tmco5b, which z-score is on record?
Answer: 1.58 (inactive)

Question: With GGAGUUGGAGAAUGACACGTT against Ift88 as the sequence, how does the z-score read?
Answer: 1.14 (inactive)

Question: With GGUGGAACAACUGUUUCAATT against Dyrk3 as the sequence, how does the z-score read?
Answer: 0.541 (inactive)

Question: Which z-score does the source give for GGACUUCUCCAUCCUGCUUTT against Alg1 here?
Answer: -0.542 (inactive)

Question: Which z-score does the source give for GGCCGUUAUGUUUUACAAGTT against Dnajc19 here?
Answer: 0.00748 (inactive)

Question: For GCAUUAUAAAAAGGUUCCGTT against Atp2b1, which z-score is on record?
Answer: 1.81 (inactive)

Question: With GGCACACCUUUUGUUAGUGTT against Ywhag as the sequence, how does the z-score read?
Answer: -1.94 (inactive)

Question: Which z-score does the source give for GGAAAGAAUGAGGAUGUGGTT against Pitx2 here?
Answer: -2.07 (active)

Question: Which z-score does the source give for GGCUUGCUAAAGGAUGGGATT against Coq8b here?
Answer: 0.0536 (inactive)

Question: With GCAUUUUAGACUCAGAAUCTT against Car3 as the sequence, how does the z-score read?
Answer: -0.047 (inactive)

Question: With CGGCACUGACUUAUUGUUCTT against Olfr574 as the sequence, how does the z-score read?
Answer: 0.886 (inactive)

Question: With GGCAAGUUUGCUAUAACCUTT against Jmy as the sequence, how does the z-score read?
Answer: -2.57 (active)

Question: With GCGAACUCCUCUUUAGGCATT against Chrng as the sequence, how does the z-score read?
Answer: -0.594 (inactive)

Question: With GGAAAUCAGCUGAAUUACUTT against Dicer1 as the sequence, how does the z-score read?
Answer: 1.07 (inactive)

Question: With GGACUGAGUCAGAUUUACATT against Foxn2 as the sequence, how does the z-score read?
Answer: -0.622 (inactive)

Question: For GGUCAACAUUUGCUGUAAGTT against Inhba, which z-score is on record?
Answer: -0.599 (inactive)

Question: Which z-score does the source give for GGUUAUCAUCUUGUGAAAATT against Srpk1 here?
Answer: -0.628 (inactive)

Question: Which z-score does the source give for GGCCUGGAUGGAAAUUUGCTT against Fabp4 here?
Answer: -0.851 (inactive)

Question: With GGUAUUCGAAGCAUACAAUTT against Pdha2 as the sequence, how does the z-score read?
Answer: 3.47 (active)

Question: Which z-score does the source give for GGGCCUUCAAAACGAGAAGTT against Cyp4f39 here?
Answer: 0.339 (inactive)

Question: With CCUUAAAAACUCGAGUAAATT against Gla as the sequence, how does the z-score read?
Answer: 0.384 (inactive)

Question: Which z-score does the source give for GGGAGCAAAGAGGAACAGCTT against Fis1 here?
Answer: -0.73 (inactive)

Question: With GGAGCUGAUAGGACUGAUGTT against Snap47 as the sequence, how does the z-score read?
Answer: 2.16 (active)

Question: For GGUGCUUCACAGAAUGUGUTT against Olfr784, which z-score is on record?
Answer: -1.8 (inactive)

Question: Which z-score does the source give for GGGAAAUUGUGUAGCAGCUTT against Slc25a29 here?
Answer: -2.76 (active)

Question: Which z-score does the source give for AUUACAAGGUUUGUGGAUATT against Gsdmc3 here?
Answer: 0.188 (inactive)

Question: For GCAUCUUAACACAUGUAAATT against Zfp369, which z-score is on record?
Answer: -0.834 (inactive)

Question: Which z-score does the source give for GGAAAGCUUACAGUUGAAATT against 4933427D06Rik here?
Answer: 0.992 (inactive)

Question: With GGAAAGAUUGUUUGAAGGCTT against Cask as the sequence, how does the z-score read?
Answer: -0.252 (inactive)

Question: With CGCUGAAGUCUUUUCACAATT against Baiap2 as the sequence, how does the z-score read?
Answer: 0.286 (inactive)

Question: With GGUAUCCUCUCUUGUCUUGTT against Clec9a as the sequence, how does the z-score read?
Answer: -0.0393 (inactive)

Question: With CGGAUCCUACGGAAUUACGTT against Fpgs as the sequence, how does the z-score read?
Answer: 0.99 (inactive)

Question: With CGCUAAUCUUCGAAAACCUTT against Abcc12 as the sequence, how does the z-score read?
Answer: -0.998 (inactive)

Question: With GGAAGAAGACAUGCUCACUTT against Pcdhb8 as the sequence, how does the z-score read?
Answer: 1.07 (inactive)

Question: With GCAACAUAUGUUCAAGAUCTT against Ccdc163 as the sequence, how does the z-score read?
Answer: 0.53 (inactive)

Question: For GGAGAAGAAGAACAGGACATT against Rnf186, which z-score is on record?
Answer: 2.35 (active)

Question: With GCAGUUUUGGGCAAUACCUTT against Olfr358 as the sequence, how does the z-score read?
Answer: 1.22 (inactive)

Question: With CCUACUACUUCGUUAUCCGTT against Chrna2 as the sequence, how does the z-score read?
Answer: 0.447 (inactive)

Question: With GGAAAGUUAAUGCACAUUUTT against Hmg20a as the sequence, how does the z-score read?
Answer: -1.68 (inactive)

Question: Which z-score does the source give for CGGGUAAUAUUCUUUUCAATT against Rex2 here?
Answer: 1.76 (inactive)

Question: With GGACUUGGAGUUUCGUAAATT against Lmnb1 as the sequence, how does the z-score read?
Answer: 2.92 (active)

Question: For GAAGCACAACCUCGGCUUUTT against AY074887, which z-score is on record?
Answer: 0.448 (inactive)

Question: With GCCAGUAACCAGAAAAUUGTT against Sycp3 as the sequence, how does the z-score read?
Answer: -2.01 (active)

Question: With GCCUCUGUUCCAUCUUGGATT against F830104G03Rik as the sequence, how does the z-score read?
Answer: 1.61 (inactive)

Question: With GGCUACCAUGGACACAUCATT against Magea7-ps as the sequence, how does the z-score read?
Answer: -2.31 (active)

Question: With GGACGGUGACAAGAACAACTT against Tnnc1 as the sequence, how does the z-score read?
Answer: 1.72 (inactive)

Question: For CCCUAGAUGGCCGAAAUAUTT against Dazap1, which z-score is on record?
Answer: -1.47 (inactive)

Question: Which z-score does the source give for GCCUGCACUGUUGAACUAGTT against Tomm40l here?
Answer: -1.09 (inactive)

Question: With GGACAAAAGAUUCUUCAUCTT against Map1b as the sequence, how does the z-score read?
Answer: 2.93 (active)

Question: With CGAAUUCAAAAAGCUAGAGTT against Gsto1 as the sequence, how does the z-score read?
Answer: 0.0531 (inactive)

Question: For GGAGUUUCACCAGAAGGCUTT against Ttc24, which z-score is on record?
Answer: 1.63 (inactive)

Question: With GGGACAAGUUGGAUUCUUGTT against Polr1e as the sequence, how does the z-score read?
Answer: -0.96 (inactive)

Question: For CCAGAAUGUAAACUUGGUCTT against Trpv6, which z-score is on record?
Answer: 0.0508 (inactive)

Question: With CCUAGAGGAUUCAGAUCAATT against Pnmal1 as the sequence, how does the z-score read?
Answer: 2.24 (active)

Question: With GGUAAUGCUGUGGAGUCUUTT against Wdr53 as the sequence, how does the z-score read?
Answer: -2.59 (active)

Question: For GGAGAACUCCAGGUUGGCATT against Eaf1, which z-score is on record?
Answer: -2.03 (active)

Question: Which z-score does the source give for GCUGUUGGUUUCUACUCACTT against Adam21 here?
Answer: -0.0536 (inactive)

Question: For GGACUUUGAUGUUGAAUGUTT against Rapgef1, which z-score is on record?
Answer: -0.985 (inactive)

Question: Which z-score does the source give for CCCUGACUUGUCCUUACAATT against Trem3 here?
Answer: -0.831 (inactive)

Question: Which z-score does the source give for GGGCAAAGCCUUCAACCCUTT against Insl6 here?
Answer: -0.038 (inactive)

Question: For GGGUAAUACUCUUUGGUGCTT against Olfr594, which z-score is on record?
Answer: 0.34 (inactive)

Question: For GGAGACAGAAAAUCAAGGCTT against Taf7, which z-score is on record?
Answer: -0.506 (inactive)

Question: With GGUUUGCCUGUGCUGAUAUTT against Olfr549 as the sequence, how does the z-score read?
Answer: -0.617 (inactive)

Question: Which z-score does the source give for GGGCUCCUGGUUUAGUAAUTT against Zfp59 here?
Answer: 1.04 (inactive)

Question: With CCUUAAAACAGAUCCACUUTT against Nell2 as the sequence, how does the z-score read?
Answer: 0.473 (inactive)

Question: Which z-score does the source give for “CCUCCACUUCGUGAGCGAATT against Xxylt1” here?
Answer: -1.25 (inactive)
